# hcDAF12 agonist: H. contortus DAF-12 activation, primary screen; HEK293 hcDAF-12 lit1-tk-luc reporter, luminescence; 0% DMSO, 100% Δ7-dafachronic acid; activation, % at 6.8 µM; 1.4% of 370,000 active;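 active means activation above the mean of all tested compounds plus 3 SD, cut at about 5.5% in these data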;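 further: 100% = response to 3 µM Δ7-dafachronic acid high control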
# DAX1 inh-1: NR0B1 (DAX1) inhibition | P51843 | HEK293 Gal4-DAX1 luciferase reporter, luminescence | inhibition, % at 6.75 µM | 0.99% of 340,000 active;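 active means inhibition above the mean over all tested compounds plus 3 SD, cut at about 4.2% in these data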;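 further: 0% = DAX1-transfected cells with DMSO and 100% = empty-vector control cells with DMSO; inhibition shows as a rise in luminescence from relieved DAX1 repression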
# hgDAF12 agonist: activates the H. glycines DAF-12 receptor ligand-binding domain | HEK293 GAL4-hgDAF12 UAS-luciferase reporter, agonist luminescence; normalized to butyrate control | activation, % at 6.8 µM | 1.8% of 370,000 active | AID 687014;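 active means activation above a cutoff set at the mean of all screened compounds plus 3 SD, cut at about 10% in these data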;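 further: 0% = DMSO wells and 100% = sodium butyrate wells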
# DAX1 inh-2: DAX1 (NR0B1) inhibition, primary screen. HEK293T StAR-luciferase reporter, SF-1/DAX-1 repression relief. inhibition, % at 6.8 µM. 1.1% of 370,000 active. AID 652010;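 active means inhibition above the mean over all tested compounds plus 3 SD, cut at about 3.6% in these data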;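 further: 0% = DAX-1 cells with DMSO and 100% = cells lacking DAX-1 with DMSO; higher inhibition means more luminescence from relief of DAX-1 repression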
# ssDAF12 agonist: activators of S. stercoralis DAF-12 nuclear receptor; HEK293 ssDAF-12/GRIP1 lit1-tk-luc reporter, luminescence; % of 3 µM dafachronic acid response; activation, % at 6.8 µM; 1% of 370,000 active;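 active means activation above the mean over all tested compounds plus 3 SD, cut at about 0.9% in these data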;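 further: 0% = DMSO-only wells and 100% = 3 µM delta7-dafachronic acid wells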
# Wee1 degr inh: blocks degradation of human Wee1 kinase; P30291; HeLa Luc-Wee1K328M stability, luciferase luminescence; 100% = proteasome inhibitor MG132 effect; 1.2% of 220,000 active; reporter increase, % at 5 µM; AID 1321;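 active means activation above the mean of all tested compounds plus 3 SD, set per screening run, cut at about 8.8% in these data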;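 further: cells exposed to compound for 20 h before luminescence read; 0% = DMSO alone and 100% = MG132 at 30 µM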
# Target sequence (P30291 whole entry K328M): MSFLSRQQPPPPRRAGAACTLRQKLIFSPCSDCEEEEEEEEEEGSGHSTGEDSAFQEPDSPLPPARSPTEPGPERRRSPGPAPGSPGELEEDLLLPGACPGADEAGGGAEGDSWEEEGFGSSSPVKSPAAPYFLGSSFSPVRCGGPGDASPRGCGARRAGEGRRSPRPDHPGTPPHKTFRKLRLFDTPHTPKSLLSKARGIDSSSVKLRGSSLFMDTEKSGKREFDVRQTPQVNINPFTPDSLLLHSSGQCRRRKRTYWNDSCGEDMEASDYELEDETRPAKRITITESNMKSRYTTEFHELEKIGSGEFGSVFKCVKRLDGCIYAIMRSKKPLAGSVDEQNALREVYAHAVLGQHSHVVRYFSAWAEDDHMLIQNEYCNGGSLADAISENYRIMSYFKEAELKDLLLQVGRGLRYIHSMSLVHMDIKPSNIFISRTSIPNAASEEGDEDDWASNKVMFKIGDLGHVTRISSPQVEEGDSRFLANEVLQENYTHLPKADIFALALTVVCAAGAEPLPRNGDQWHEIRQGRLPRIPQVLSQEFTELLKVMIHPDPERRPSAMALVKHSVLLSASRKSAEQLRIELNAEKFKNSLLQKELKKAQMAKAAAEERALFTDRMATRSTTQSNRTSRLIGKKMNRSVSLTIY
# * hit, by the source's call; . = no result shown. An excerpt weighted towards active compounds, which were near 4.6% of everything screened.
SMILES,hcDAF12 agonist,DAX1 inh-1,hgDAF12 agonist,DAX1 inh-2,ssDAF12 agonist,Wee1 degr inh
c1ccc(-c2nnc(-c3ccccc3)nn2)cc1,5,.,9,1,1.0*,0
COc1ccc(-c2csc(C(O)c3ccccc3)n2)cc1 (centres undefined),3,.,5,3.8*,0,.
COc1ccc2nc(N3C(=O)C(O)=C(C(=O)c4ccco4)C3c3ccc(C)o3)sc2c1 (centres undefined),1,2,6,1,0,.
O=[N+]([O-])c1ccc(O)c(/C=N/n2cnnc2)c1,-1,5.1*,0,1,-1,-2
O=C(N/N=C/C=C\c1ccccc1[N+](=O)[O-])c1ccccn1,1,2,11*,-1,-1,1
Brc1ccc(-c2csc(-c3ccncc3)n2)cc1,0,0,7,0,-1,4
Cc1cc(C)c2nc(-n3nc(C)cc3N)cc(C)c2c1,5.7*,1,7,1,0,5
O=C(Nc1ccccc1)c1ccn[nH]1,5,4.3*,8,2,0,2
Cc1ccccc1NC(=O)Nc1ccc(C(F)(F)F)cc1,0,1,11*,1,0,-1
CN(CC(=O)Nc1ccc(F)cc1)C(=O)COC(=O)c1cc(S(=O)(=O)N(C)C)ccc1N1CCCC1,-1,-1,-1,0,0,.
Cc1c(C(=O)Nc2nccs2)sc2nc(-c3cccs3)cc(C(F)(F)F)c12,3,0,1,1,1.2*,-1
Cc1ccc(OCC(=O)c2c[nH]c3ccccc23)c([N+](=O)[O-])n1,6.3*,3,4,2,1,0
COCCCn1cc(CN2CC(N3CCSCC3)CS2(=O)=O)nn1 (centres undefined),0,.,1,0,-1,.
O=C(CSc1ccccc1)NCCc1ccccc1,0,5.6*,6,0,-1,.
O=C(CSc1ccc(-c2ccccn2)nn1)N1CCc2ccccc21,2,0,0,1,-1,1
COc1cc2c(cc1[N+](=O)[O-])-c1ccc([N+](=O)[O-])cc1C2=NO,-1,0,2,-2,-1,.
COCCn1c(=O)[nH]c2cc(C(=O)NCCN3CCN(c4ccc(OC)cc4)CC3)ccc2c1=O,-2,1,-1,0,0,-2
O=C(NC1CCCc2ccccc21)C1CCN(c2c3c(nc4ncnn24)CCC3)CC1 (centres undefined),-1,-1,0,0,1.1*,-2
Cc1cc(C)n2nc(C(=O)OCC(=O)Nc3ccc(C)c(S(=O)(=O)N4CCOCC4)c3)nc2n1,1,2,-3,-1,-1,.
COc1cccc(/C=C/C(=O)Nc2cccc(C(C)=O)c2)c1OC,0,0,10,1,-1,4
CC1=NN(C(N)=S)C(=O)C1N=Nc1ccc(C)c(Br)c1 (centres undefined),6.1*,2,8,1,0,.
Cc1ccc(C(=O)Nc2cccc(C(=O)N/N=C/c3ccc(O)cc3)c2)cc1,5.9*,-1,7,1,0,.
c1ccc(-c2csc(-c3cccnc3)n2)cc1,3,1,11*,0,-1,-2
COc1cccc(-c2nc(-c3ccc4c(c3)NC(=O)CO4)cs2)c1,1,4,11*,0,-1,1
CC(C)=CC(=O)NCCc1ccccc1,2,2,11*,2,-1,10.0*
SMILES,hcDAF12 agonist,DAX1 inh-1,hgDAF12 agonist,DAX1 inh-2,ssDAF12 agonist,Wee1 degr inh
COc1ccc(/C=C/C(Cc2cccc(C(C)=O)c2)c2ccc(C)cc2)cc1 (centres undefined),-3,.,-1,-3,-1,.
Cc1ccc(SCC(=O)NCCc2ccccc2)cc1,0,1,-1,0,1.7*,.
Cc1ccc2c(NCc3ccco3)nc(NC(C)C)nc2c1,0,.,-2,-3,-1,.
Cc1ccc(C2(c3noc(CN(C)Cc4ccccn4)n3)CCCC2)cc1,1,0,-1,0,-1,-4
O=C(Nc1nc2c(s1)CCCC2)c1cccnc1,.,4,.,.,.,7
Cc1nn(CC(=O)NCc2ccccc2F)c(C)c1[N+](=O)[O-],1,0,-1,0,-1,2
COc1ccccc1C(=O)Nc1nnc(C)s1,2,1,6,1,-1,1
O=C1C=C(c2ccc3c(c2)OCCO3)C[C@@H](c2ccc(F)cc2)C1,-1,1,3,0,-1,.
N#C/C(=C(/O)COc1ccccc1)c1nc2ccccc2s1,1,4,-1,0,-1,-3
COc1cc(N=Nc2ccc3ccccc3c2)ccc1O,6,8.1*,9,2,1.7*,.
C/C(=N\Nc1nc2ccccc2[nH]1)c1ccc(N2CCOCC2)cc1,3,0,8,3.9*,0,8
CS(=O)(=O)Nc1ccc2c(c1)[C@H]1C[C@H](CC(=O)NCc3ccccc3)O[C@H](CO)[C@H]1O2,2,2,1,1,-1,.
COc1ccc(OC)c(CNc2ncc(-c3ccc(F)cc3)n2C)c1,-2,1,0,0,0,.
CC(=O)Nc1ccc2c(c1)[nH]c(=O)c1ccccc12,0,4.6*,6,1,-1,.
CC(C)=CCn1c2ccc(NC(=S)NC3CC3)cc2c(=O)n1C,4,.,-3,-1,-1,.
CCOC(=O)CC(=O)Nc1nc2ccccc2s1,0,0,2,0,-1,-1
CC(=O)C1=C(c2cccc([N+](=O)[O-])c2)N(C(C)=O)n2c(C)nnc2S1,0,-1,-3,-2,-1,10.0*
NC(=O)C1CCN(C(=O)c2ccc3nc(N4CCCCC4)sc3c2)CC1,1,5.2*,7,1,0,1
Cc1c(C(=O)O)sc2nc(-c3cccs3)cc(C(F)(F)F)c12,1,1,2,0,0,.

# Source: PubChem BioAssay (The Scripps Research Institute Molecular Screening Center)
